Screening results (PubChem BioAssay)
Compounds with a hit are over-represented: about 2.3% of the library has one in this group of screens.
CHRM1 agonist – human M1 muscarinic receptor agonism; P11229; CHO-K1 hM1, Fluo-8 calcium fluorescence, agonist mode; 0% DMSO, 100% acetylcholine EC100; activation, % at 3 µM; 0.33% of 360,000 active;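 active = activation above the run's mean compound activation plus 3 SD, cut at about 16% in these data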;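 note: peak over basal fluorescence ratio within a 140 s kinetic read after compound addition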
Target sequence (P11229 whole entry, looked up): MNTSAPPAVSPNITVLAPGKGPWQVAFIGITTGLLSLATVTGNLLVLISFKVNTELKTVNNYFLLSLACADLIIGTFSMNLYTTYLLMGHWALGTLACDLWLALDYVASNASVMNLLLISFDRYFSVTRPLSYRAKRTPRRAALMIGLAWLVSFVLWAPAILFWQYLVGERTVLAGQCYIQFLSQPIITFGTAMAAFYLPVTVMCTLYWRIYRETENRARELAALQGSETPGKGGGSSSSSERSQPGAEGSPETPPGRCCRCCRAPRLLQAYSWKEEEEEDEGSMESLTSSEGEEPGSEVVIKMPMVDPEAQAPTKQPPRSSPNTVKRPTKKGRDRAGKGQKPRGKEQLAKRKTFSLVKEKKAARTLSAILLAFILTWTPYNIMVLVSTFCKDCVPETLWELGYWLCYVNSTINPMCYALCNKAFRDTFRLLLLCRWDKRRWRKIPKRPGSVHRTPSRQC
M1 PAM parental – counter-screen for M1 PAMs: effect in parental CHO-K1 cells. ATP EC20, Fluo-8 calcium fluorescence; 0% at ATP EC20, 100% at ATP max. activation, % at 3 µM. 0.02% of 360,000 active;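 active = activation above the run cutoff, the mean activation of all test compounds plus 3 SD, cut at about 40% in these data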;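 note: peak over basal fluorescence ratio in a 140 s read after ATP addition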
M1 ag parental – M1 agonist counterscreen hit in parental CHO-K1 cells; Fluo-8 calcium fluorescence; scaled to maximal ATP response, vehicle zero; activation, % at 3 µM; 0.48% of 360,000 active; AID 602248; in the data active = activation above about 15%;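 note: untransfected CHO-K1 host cells lacking M1 receptor as counterscreen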
CHRM1 antagonist – blocks human M1 muscarinic receptor | P11229 | CHO-K1 hM1, Fluo-8 calcium fluorescence, ACh EC80 antagonist | inhibition, % at 3 µM | 1.3% of 360,000 active | AID 588852;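 active = percent inhibition above its own plate's cutoff, namely the mean of that plate's compound wells plus 3 SD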;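 note: peak over basal fluorescence ratio during 140 s after agonist addition; 0% = ACh EC80 plus DMSO and 100% = DMSO alone without agonist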
CHO-K1 Ca antag – counter-screen for M1 antagonists: effect in parental CHO-K1 cells. ATP-induced calcium, Fluo-8 fluorescence. inhibition, % at 3 µM. 0.6% of 360,000 active. AID 602250;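 active = inhibition above a per-plate cutoff, the plate's mean sample inhibition plus 3 SD, cut at about 24% in these data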;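 note: 0% = DMSO plus EC80 ATP and 100% = DMSO alone without ATP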
CHRM1 PAM – human CHRM1 positive allosteric modulation | activation, % at 3 µM | 0.088% of 360,000 active | P11229 | AID 588819 | CHO-K1 hM1, Fluo-8 calcium fluorescence, ACh EC20; 0% = ACh EC20, 100% = maximal ACh; in the data active = activation above about 19%, passing the limit was not always enough
Starred values were filed as active, the others as inactive.

SMILES	CHRM1 agonist	M1 PAM parental	M1 ag parental	CHRM1 antagonist	CHO-K1 Ca antag	CHRM1 PAM
Cc1ccccc1N(CC(=O)NCC1CCCO1)C(=O)CCC(=O)Nc1nccs1 (configuration not stated)	-4	12	0	-14	-5	14
CCc1nnc(NC(=O)CCC(=O)N2CCCC2)s1	-3	16	0	-3	-2	2
O=C(NC1CCCCC1)C(=S)NCCc1ccccc1	-6	9	21*	-9	-5	3
Cc1cccc(OCC(=O)NCCCNC(=O)c2ccco2)c1	-3	10	1	-6	-12	5
CCc1nonc1NC(=O)c1oc2ccc(C)cc2c1C	-5	-6	0	45*	1	-9
Cc1c(NC(=O)c2ccccc2NS(=O)(=O)c2ccc(F)cc2)c(=O)n(-c2ccccc2)n1C	-6	-14	0	0	21	2
CCc1cccc(OCC(=O)Nc2ccc(C)c(S(=O)(=O)N3CCCCCC3)c2)c1	0	-12	2	46*	9	-11
O=C(c1ccccc1)c1nn(-c2ccccc2)c(=O)cc1C(F)(F)F	-10	2	-1	-10	-14	-4
CCc1ccccc1NC(=O)NC1CC2CCC(C1)N2Cc1cccs1 (configuration not stated)	-13	7	0	45*	-19	-32
CC1CC(C)CN(C(=O)COC(=O)c2ccc(N3CCCC3=O)cc2)C1 (configuration not stated)	-3	10	1	-13	-7	10
Cn1c(CCN2CCN(c3ccccn3)CC2)nc2cc(NC(=O)COc3ccc(Cl)cc3)ccc21	1	1	14	95*	5	-24
CCC(C)C(CO)NCCCn1cnc2c(OC)ncnc21 (configuration not stated)	-1	11	0	21*	-3	-15
O=C(OCC(=O)C12CC3CC(CC(C3)C1)C2)c1ccc(O)cc1O	2	11	2	-5	8	3
COc1ccccc1N1CCN(c2nc3ccccn3c(=O)c2C=O)CC1	-1	19	1	-25	-11	3
COc1cccc(CNc2nc(NCc3ccccc3)nc3ccsc23)c1	15	-16	29*	46*	21	-28
CC(C)CCNC(=O)CN(CC1CCCO1)C(=O)CCC(=O)Nc1nccs1 (configuration not stated)	1	21	0	-44	-12	20*
Cc1cc(C)cc(NS(=O)(=O)c2cc(Br)cnc2N)c1	-3	28	2	-3	-25	0
Cc1ccccc1N(CC(=O)N/N=C/c1ccc(Cl)cc1)C(=O)c1ccccc1	1	-7	0	9	26*	2
CCOC(=O)N1CCN(C(=O)c2[nH]c(C(F)(F)F)nc2-c2ccccc2)CC1	9	9	0	-24	-15	8
CC1Cc2nc(SCC(=O)NCc3ccccc3)n(Cc3ccccc3)c(=O)c2S1 (configuration not stated)	-10	7	1	53*	6	-29
O=C(c1cc(C2CC2)nn1-c1ccccc1)N1CCN(c2ccccc2O)CC1	-2	7	2	5	-6	0
C[C@H]1CNC(=O)c2c(C(=O)NC3CCN(C(=O)OC(C)(C)C)CC3)ncn21	1	5	1	13	9	9
CC(=O)n1cc([C@H]2C=C(C(N)=O)O[C@@H](OCc3ccc(CO)cc3)C2)c2ccccc21	23*	7	20*	21	-9	-10
CC(=O)c1cccc(NC(=O)C(C)OC(=O)CCc2nc3ccccc3c(=O)[nH]2)c1 (configuration not stated)	-2	8	0	-16	-9	11
C=CCn1c(SCC(=O)NCc2ccco2)nc2ccccc2c1=O	-13	-13	0	100*	23	-33
SMILES	CHRM1 agonist	M1 PAM parental	M1 ag parental	CHRM1 antagonist	CHO-K1 Ca antag	CHRM1 PAM
CN1CCC(=C(c2ccccc2)c2ccc(Br)cc2)CC1	11	23	22*	54*	-6	-14
COc1ccc(CN2CCC(Oc3ccc(C(=O)NCc4ccccn4)cc3)CC2)c(F)c1	-2	10	5	71*	-6	-23
O=c1[nH]c(N2CCCCC2)nc2ncn(Cc3ccccc3)c12	-2	-16	0	-2	6	2
CC(=O)c1ccsc1-c1c(C)cc2oc(=O)cc(-c3ccccc3)c2c1C	-10	28	1	-5	-16	-9
CCC1CCCCN1S(=O)(=O)c1ccc(S(=O)(=O)N(Cc2cccs2)C2CC2)cc1 (configuration not stated)	-10	5	2	63*	-10	-36
CCCCc1ccc(NC(=O)CSc2nc(=O)n(CCN(CC)CC)c3c2CCC3)cc1	-7	-18	0	36*	-2	-20
O=C(NCCc1ccccc1)c1ccc(Cl)c(S(=O)(=O)N2CCCC2)c1	1	-6	13	-8	-3	8
CCCCN(CC)CCNC(=O)c1cc2c(-c3ccccc3F)nn(C)c2s1	-7	16	1	-25	-13	28*
COc1cc(CC(=O)OCC(=O)Nc2sccc2C(N)=O)cc(OC)c1OC	2	-6	16*	13	8	-9
COC(=O)C1=C(N)Oc2cc(C)n(Cc3cccnc3)c(=O)c2C1c1ccccc1OC (configuration not stated)	-4	-7	0	2	26*	0
O=C(Nc1nnc(-c2ccc3c(c2)CCCC3)o1)c1ccccc1	17*	21	11	-5	2	6
CCOC(=O)N1CCC(N2C(=O)c3ccccc3C2Nc2ccc(S(=O)(=O)N3CCOCC3)cc2)CC1 (configuration not stated)	-6	-2	1	1	1	2
O=c1c(/C=C(\O)c2ccccc2)nc2ccccc2n1-c1ccccc1	22*	13	3	19	1	-9
O=C(CC(c1ccccc1)c1cc(Cl)ccc1O)N1CCCC1 (configuration not stated)	-4	24	12	4	-11	-5
CCc1[nH]nc(C(=O)N2CCCC(C(=O)c3cccc(C(F)(F)F)c3)C2)c1C (configuration not stated)	1	5	15*	2	-11	-8
CCN(CC)S(=O)(=O)c1cccc(-c2nnc(SCCOc3ccc(Cl)cc3)o2)c1	-2	18	0	-20	-8	2
COc1ccccc1NC(=O)CN1CCCCCC1	-10	-1	0	-7	7	6
COc1ccc(CNCc2ccco2)cc1OCc1ccccc1	-8	-11	2	24	10	-17
CCOCc1nnc(NC(=O)c2ccco2)s1	-1	3	0	2	-8	6
